Test results: PubChem BioAssay (NCI)
This is part of a sample that, as a whole, favours compounds with a hit. Of some 79,000 tested, about 15% had one in any assay. No stated cut-off is given here; in the data, active means growth inhibition above about 70%; inactive means the rest.

Columns and labels:
[1] = NCI Yeast Anticancer Drug Screen. Data for the rad50 strain (AID 155);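 further: 0% = growth of vehicle-only cultures of the same strain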; details: S. cerevisiae rad50 strain growth inhibition; at 50.0 µM; hits give high values
Procedure, shortened: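 Growth of the mutant yeast was measured after compound exposure and referenced to vehicle-treated cultures.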

[2] = NCI Yeast Anticancer Drug Screen. Data for the mec2-1 strain (AID 157); details: S. cerevisiae mec2-1 strain, at 50.0 µM, hits give high values
Procedure, shortened: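 Growth inhibition is read against vehicle-treated controls after compound exposure of the mec2-1 yeast strain, which is defective in DNA damage repair or cell cycle control.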

[3] = NCI Yeast Anticancer Drug Screen. Data for the sgs1 mgt1 strain (AID 161);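 further: 0% = growth of cultures given vehicle only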; details: S. cerevisiae sgs1 mgt1 strain, at 50.0 µM, hits give high values
Procedure, shortened: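 This yeast growth screen uses a strain with defined DNA-repair lesions; compound-treated growth is compared with vehicle-treated growth.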

[4] = NCI Yeast Anticancer Drug Screen. Data for the cln2 rad14 strain (AID 165);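 further: 0% = growth equal to vehicle treated cultures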; details: S. cerevisiae cln2 rad14 strain, at 50.0 µM, hits give high values
Procedure, shortened: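 Growth inhibition, relative to vehicle-treated controls, is the read-out. The test organism is a yeast strain with defined genetic alterations, cln2 rad14.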

[5] = NCI Yeast Anticancer Drug Screen. Data for the bub3 strain (AID 167); details: S. cerevisiae bub3 mutant strain, at 50.0 µM, hits give high values
Procedure, shortened: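 Whole-cell yeast assay. The mutant strain was incubated with compounds, and growth inhibition was determined by comparison with vehicle-treated cells.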

[6] = NCI Yeast Anticancer Drug Screen. Data for the mlh1 rad18 strain (AID 175); details: S. cerevisiae mlh1 rad18 strain growth inhibition; at 50.0 µM; hits give high values
Procedure, shortened: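 Cells of a genetically altered yeast strain, deficient in DNA damage repair, were treated with compound. Their growth was then compared with that of vehicle-treated cultures to give inhibition.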

Measured: growth inhibition

CCOC(=O)c1cnc2ccc(OC)cc2c1
inactive: [1] 0.7% | [2] 0.7% | [3] -6.35% | [4] -76.6% | [5] 35.5% | [6] 18.3%

CC(C)c1cccc(C(C)C)c1NC(=O)C(=O)C(C(=O)c1ccccc1-c1ccccc1)C1OC(=O)c2ccccc21 (centres undefined)
inactive: [1] 8.2% | [2] 3.8% | [3] 19.6% | [4] -49.2% | [5] -3.05% | [6] 8%

C#CCOCCC(C(=O)O)C(=O)O
inactive: [1] 9.9% | [2] 5.45% | [3] 8.6% | [4] -1.7% | [5] 11.9% | [6] 2.7%

CC1(C)CC(C(N)=O)C(C)(C)N1O (centres undefined)
inactive: [1] 13% | [2] 7.55% | [3] 23.6% | [4] 17.9% | [5] 23.8% | [6] 7.1%

CCCCCCC(O)CCCCCCCCCCC(=O)OC (centres undefined)
inactive: [1] 33.1% | [2] 4.5% | [3] 20.6% | [4] -26.4% | [5] 12.8% | [6] 33.8%

CC(C)C(C)NC(=O)C(C)(C)C(C)(C)C (centres undefined)
inactive: [1] -4.85% | [2] -6.35% | [3] 10.6% | [4] -11.2% | [5] -0.7% | [6] -5.55%

CC1=NCC(C)S1 (centres undefined)
inactive: [1] -3.3% | [2] -9.95% | [3] 7% | [4] -6.05% | [5] -9.3% | [6] -5.75%

CC/C(=N\O)c1ccc2cc(Cl)c3ccccc3c2c1
inactive: [1] 21.7% | [2] 25.4% | [3] 44.5% | [4] 8.75% | [5] 54.2% | [6] 31.9%

C/C(=N\Nc1ccc([N+](=O)[O-])cn1)c1ccccn1
inactive: [1] 31.2% | [2] -10.2% | [3] 25.4% | [4] 5.6% | [5] 12.2% | [6] -1.3%

CNC(=O)c1cc2nc3ccccc3c(=O)n2c2ccccc12
inactive: [1] -46.3% | [2] -54% | [3] -25.1% | [4] -20.6% | [5] -7% | [6] -31.1%

CCCCNC(=S)/N=C/c1c(O)cc(C)oc1=O
inactive: [1] -16.6% | [2] -25.9% | [3] -24.1% | [4] 2.25% | [5] -14.6% | [6] 2.75%

O=C1c2cc3c(-c4ccccc4)oc(-c4ccccc4)c3cc2C(=O)c2c(O)ccc(O)c21
inactive: [1] 1.2% | [2] -7.15% | [3] -20.6% | [4] -4.7% | [5] -5.75% | [6] 5.5%

CC(=O)c1ccc2ccc3ccccc3c2c1O
inactive: [1] -3.85% | [2] -8.75% | [3] -14.3% | [4] -30.6% | [5] -8.4% | [6] 5.25%

O=C1CN(c2cccc(Cl)c2)C(=O)CN1/N=C/c1ccc(O)c(O)c1
inactive: [1] -29.1% | [2] 0.15% | [3] 3.45% | [4] -6.95% | [5] 46% | [6] -8.9%

CN(C)CCOC(=O)C(C)(C)Sc1ccc(Cl)cc1
inactive: [1] 11.1% | [2] 23.3% | [3] 26.4% | [4] -5.35% | [5] 0.4% | [6] 25.5%

O=C(O)c1cc(Br)sc1Br
inactive: [1] 8.75% | [2] -12.4% | [3] -8.8% | [4] 0.7% | [5] -9.6% | [6] -15.1%

N/C(=N\OC(=O)NC(Cl)=C(Cl)Cl)c1ccc(Cl)cc1
inactive: [1] -18.9% | [2] -34.4% | [3] 7.4% | [4] 16.7% | [5] -13.9% | [6] -7.95%

N[C@@H]1c2c(Br)sc(Br)c2C(=O)[C@H]1Br
inactive: [1] -5.35% | [2] -2.85% | [3] 5.6% | [4] 5.95% | [5] -7.05% | [6] -17.4%

CC(CCC(=O)O)C1CCC2C3CCC4CC(OC=O)CCC4(C)C3CC(=O)C12C (centres undefined)
inactive: [1] -5.9% | [2] -3.25% | [3] -12.8% | [4] 0.15% | [5] -1.6% | [6] -13.9%

Cc1ccc(/C=c2\cc3oc(=O)c4cccc(c4-3)c2=O)cc1
inactive: [1] -5.3% | [2] 18.1% | [3] 58.6% | [4] 23.6% | [5] 44% | [6] 19.1%

CSC(=S)n1nc(C)c(N=Nc2ccccc2[N+](=O)[O-])c1C
inactive: [1] 26.5% | [2] -2.85% | [3] 0.15% | [4] 5.05% | [5] 7.95% | [6] 7.75%

CCCCCCCCNC=O
inactive: [1] 26.1% | [2] 11.1% | [3] 9.45% | [4] 1.1% | [5] 13.1% | [6] 20.8%

O=C(Oc1c(Br)cc(Br)cc1C(=O)Oc1ccccc1)C(=O)Oc1c(Br)cc(Br)cc1C(=O)Oc1ccccc1
inactive: [1] 52.7% | [2] 23.9% | [3] 19.9% | [4] 28.8% | [5] 51.2% | [6] 32.6%

CCCCCCn1c(=O)c(N(C)C)c(C)n(C)c1=O
inactive: [1] -36.1% | [2] -3.5% | [3] -9.05% | [4] 46% | [5] 17.7% | [6] -23.4%

O=C(/C=C/c1ccc(OCC(=O)N2CCN(c3ccccc3)CC2)cc1)c1ccc(Cl)cc1
inactive: [1] 13.6% | [2] 13.9% | [3] -5.8% | [4] 0.55% | [5] 2.7% | [6] -4.45%

COC(=O)C1=C(\O)C[C@@]2(C)CC[C@@H](C(=O)OC)C2C/C=C\1C(=O)OC (some centres undefined)
inactive: [1] -4.75% | [2] -6.25% | [3] 0.05% | [4] 11.1% | [5] -8.6% | [6] 34.8%

N#Cc1ccccc1Br
inactive: [1] 21.4% | [2] -19.8% | [3] 21.1% | [4] 11.8% | [5] 11.8% | [6] 29.8%

CN(C)S(=O)(=O)c1ccc(NC(=O)OC2CCCC2)cc1
inactive: [1] 12.9% | [2] 3.7% | [3] 6.8% | [4] 33.2% | [5] 24.6% | [6] 0.35%

Cc1ccc(S(=O)(=O)C(=S)SCc2ccccc2)cc1
inactive: [1] 38.5% | [2] 37.8% | [3] 59% | [4] 19.6% | [5] 35.4% | [6] 33%

SC(S)(Cc1ccccc1)Cc1ccccc1
inactive: [1] -6.4% | [2] 2.2% | [3] 16.4% | [4] -9.65% | [5] 35.1% | [6] 1%

O=C1c2ccccc2C(=O)c2cc(Br)ccc21
inactive: [1] -6.75% | [2] -21.6% | [3] 12.4% | [4] -110% | [5] -16.2% | [6] 0.2%

CC(=O)O[C@H]1CC(C)(C)C(=C=C/C(C)=C/C=C/C=C/C=C(C)/C=C2C=C(/C=C/[C@@]34O[C@]3(C)C[C@@H](O)CC4(C)C)C(=O)O/2)[C@](C)(O)C1
inactive: [1] 9.55% | [2] 32.5% | [3] 0.9% | [4] 6.2% | [5] 3.6% | [6] 3.95%

Cn1cc2c(=O)n(OS(=O)(=O)c3ccccc3)c(=O)[nH]c2n1
inactive: [1] 12.8% | [2] -11.8% | [3] -4.55% | [4] -4.4% | [5] -5.2% | [6] 8.8%

O=[N+]([O-])c1ccc(C[Se]c2ncnc3c2ncn3C2OC(CO)C(O)C2O)cc1 (centres undefined)
inactive: [1] -15.1% | [2] -7% | [3] 13.6% | [4] -32.2% | [5] 0.6% | [6] -8.35%

COC(=O)c1ccccc1NC(=O)Nc1ccc(SC)cc1
inactive: [1] -2% | [2] 24.4% | [3] 19.6% | [4] -8.65% | [5] 31.2% | [6] 14.3%

CCCCCCC1CCCCC1
inactive: [1] -35% | [2] -41.7% | [3] -29% | [4] 19.9% | [5] -28.8% | [6] -20%

O=C(Nc1ccc(Cl)c(Cl)c1)C(=O)Nn1c(=S)[nH]c2ccccc2c1=O
inactive: [1] -4.05% | [2] -16.4% | [3] 2.8% | [4] -1.5% | [5] -0.8% | [6] 0.65%

CCSC(SCC)[C@H](NC(C)=O)[C@@H](O)[C@H](O)[C@H](O)CO
inactive: [1] -6.8% | [2] -12.2% | [3] -8.85% | [4] 0.1% | [5] 2.85% | [6] -12.3%

CCCCCCCCCCCCCCCCCC(=O)NC(=O)Nc1ccc(C)cc1
inactive: [1] -3.9% | [2] 17.6% | [3] -10.1% | [4] -17% | [5] -9.65% | [6] 11.2%
